Reference: PubChem BioAssay (NCI)
About 83,000 compounds went through this panel and 20% of them were active in at least one assay; those are over-represented in the sample as a whole.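 Cells were grown in 96-well plates and exposed to the test compound at a single concentration for 48 hours; results are reported as percent growth, with values below 10 considered active.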 A number with no mark means an inactive call. Activity calls are given as the source filed them.

Experiments:
Test in all cases: NCI-60 one-dose screen, 48 h (100 = growth as untreated, 0 = no growth, -100 = all killed)
Conditions in all cases: 10 µM unless noted
[1] = system: NCI-H23 lung
[2] = system: NCI-H226 lung
[3] = system: NCI-H322M lung
[4] = system: HOP-62 NSCLC
[5] = system: NCI-H460 lung
[6] = system: NCI-H522 lung
[7] = system: A549/ATCC NSCLC
[8] = system: 786-0 renal
[9] = system: COLO 205 colon
[10] = system: DU-145 prostate
[11] = system: K-562 leukemia
[12] = system: MALME-3M melanoma
[13] = system: MDA-MB-231 breast
[14] = system: RXF 393 renal
[15] = system: SF-268 CNS
[16] = system: SF-295 CNS
[17] = system: SF-539 CNS
[18] = system: UACC-257 melanoma
[19] = system: M14 melanoma

## O=C1Nc2ccccc2/C1=C\c1nc(C2CCN(S(=O)(=O)c3ccc(F)cc3)CC2)n2ccccc12
[1]
  growth: 42%
[2]
  growth: 41.2%
[3]
  growth: 55.5%
[4]
  growth: 47.8%
[5]
  growth: 65%
[6]
  growth: 16.5%
[7]
  growth: 68.1%
[8]
  growth: -3.81% (active)
[9]
  growth: 79.1%
[10]
  growth: 57.1%
[11]
  growth: 56.9%
[12]
  growth: 3.9% (active)
[13]
  growth: 32.8%
[14]
  growth: 16.6%
[15]
  growth: 14.2%
[16]
  growth: 46.5%
[17]
  growth: 27.4%
[18]
  growth: 72%
[19]
  growth: 61.5%

## COc1ccc(N=C2CSc3nnc(-c4cc(F)c(Cl)cc4Cl)n3N2)cc1
[1]
  growth: -22.1% (active)
[2]
  growth: 27.9%
[3]
  growth: 6.08% (active)
[4]
  growth: -33.7% (active)
[5]
  growth: -63.2% (active)
[6]
  growth: -27.7% (active)
[7]
  growth: -21.1% (active)
[8]
  growth: -44.5% (active)
[9]
  growth: -21.1% (active)
[10]
  growth: -48.9% (active)
[11]
  growth: -58.4% (active)
[12]
  growth: -45.1% (active)
[13]
  growth: -4.51% (active)
[14]
  growth: -52.7% (active)
[15]
  growth: 7.12% (active)
[16]
  growth: -16.2% (active)
[17]
  growth: -67.3% (active)
[18]
  growth: 38.5%
[19]
  growth: -44.7% (active)

## CCOC(OCC)c1cnc2nc(NC(C)=O)[nH]c(=O)c2n1
[1]
  growth: 102%
[2]
  growth: 107%
[3]
  growth: 101%
[4]
  growth: 120%
[5]
  growth: 104%
[6]
  growth: 98.8%
[7]
  growth: 99.7%
[8]
  growth: 97.5%
[9]
  growth: 121%
[10]
  growth: 107%
[11]
  growth: 104%
[12]
  growth: 89.8%
[13]
  growth: 104%
[14]
  growth: 110%
[15]
  growth: 112%
[16]
  growth: 109%
[17]
  growth: 108%
[18]
  growth: 109%
[19]
  growth: 100%

## CCCCCCCCCCCCCC1=NC(C)(C)CN1C(C)C
[1]
  growth: -4.87% (active)
[2]
  growth: 2.64% (active)
[3]
  growth: 55.3%
[4]
  growth: -79.7% (active)
[5]
  growth: -52.2% (active)
[6]
  growth: -61.7% (active)
[7]
  growth: -50.2% (active)
[8]
  growth: -86.2% (active)
[9]
  growth: -62.9% (active)
[10]
  growth: 9.58% (active)
[11]
  growth: -49.5% (active)
[12]
  growth: -48.9% (active)
[13]
  growth: -56.7% (active)
[14]
  growth: -65.9% (active)
[15]
  growth: -53.5% (active)
[16]
  growth: -52.8% (active)
[17]
  growth: -79.2% (active)
[18]
  growth: -57.5% (active)
[19]
  growth: -74.8% (active)

## CC1(C)OC2OC3C(CN)OC(c4ccccc4)OC3C2O1 (configuration not stated)
[1]
  growth: 99.5%
[2]
  growth: 107%
[3]
  growth: 125%
[4]
  growth: 93.9%
[5]
  growth: 124%
[6]
  growth: 99%
[7]
  growth: 107%
[8]
  growth: 104%
[9]
  growth: 103%
[10]
  growth: 108%
[11]
  growth: 104%
[12]
  growth: 120%
[13]
  growth: 101%
[14]
  growth: 122%
[15]
  growth: 93.2%
[16]
  growth: 123%
[17]
  growth: 106%
[18]
  growth: 105%
[19]
  growth: 120%

## CC1=C(/C=C/C(C)=C/C=C(C(=O)O)\C(C)=C\C(=O)O)C(C)(C)CCC1
[1]
  growth: 101%
[2]
  growth: 112%
[3]
  growth: 103%
[4]
  growth: 108%
[5]
  growth: 104%
[6]
  growth: 77.9%
[7]
  growth: 93.7%
[8]
  growth: 99.5%
[9]
  growth: 112%
[10]
  growth: 109%
[11]
  growth: 87%
[12]
  growth: 128%
[13]
  growth: 98.6%
[14]
  growth: 106%
[15]
  growth: 100%
[16]
  growth: 130%
[17]
  growth: 93.6%
[18]
  growth: 92.4%
[19]
  growth: 101%

## CCN1C(=O)N(CC)C2C1NN=c1s/c(=C\c3ccc(Br)cc3)c(=O)n12 (configuration not stated)
[1]
  growth: 29.2%
[2]
  growth: 50.7%
[3]
  growth: 45.5%
[4]
  growth: 23.8%
[5]
  growth: 7.34% (active)
[6]
  growth: -49.9% (active)
[7]
  growth: 19.7%
[8]
  growth: 23.6%
[9]
  growth: -34.6% (active)
[10]
  growth: 6.46% (active)
[11]
  growth: 4.55% (active)
[12]
  growth: 52.2%
[13]
  growth: 25.9%
[14]
  growth: 40.5%
[15]
  growth: 36.1%
[16]
  growth: 17.4%
[17]
  growth: -5.08% (active)
[18]
  growth: 23.5%
[19]
  growth: 7.42% (active)

## CCCCCN(CCCCC)C(=O)C(CCC(=O)O)NC(=O)c1ccc(Cl)c(Cl)c1 (configuration not stated)
[1]
  growth: 105%
[2]
  growth: 92.6%
[3]
  growth: 102%
[4]
  growth: 102%
[5]
  growth: 106%
[6]
  growth: 110%
[7]
  growth: 85%
[8]
  growth: 106%
[9]
  growth: 120%
[10]
  growth: 113%
[11]
  growth: 115%
[12]
  growth: 104%
[13]
  growth: 88.1%
[14]
  growth: 106%
[15]
  growth: 110%
[16]
  growth: 110%
[17]
  growth: 113%
[18]
  growth: 111%
[19]
  growth: 109%
